Shown is part of a subset that was picked to be rich in hits.
Tb PYK inh: qHTS of Trypanosoma Brucei Inhibitors. AID 624173, 2012. TbPYK enzyme, Kinase-Glo Plus ATP luminescence, 45 min. pyruvate kinase (Trypanosoma brucei), Q57TT1. 410,000 compounds, 0.12% hits. Potency, µM (top dose mostly 76.8 µM), without a hit: top-dose activity, negative = inhibition, usual class: inhibitors; active = well fitted curve in the direction sought with a large enough effect; inconclusive = small, poorly fitted or top-dose-only effect, or another doubt; inactive = no such curve, though single readings can be large; an effect the other way counts as inactive or inconclusive; note: potency is the fitted concentration of half-maximal effect; % is set by controls: 0 for no effect and ±100 for the full control effect; nearly all actives have a fitted effect of over 50% in size
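T. brucei PYK with substrate was exposed to pin-transferred compounds across a concentration series, then started with 130 uM ADP (final). After 45 min at room temperature, Kinase-Glo Plus luminescence was read, normalized and curve-fitted.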
NS1 function inh: qHTS Assay for Inhibitors of Influenza NS1 Protein Function; 270,000 compounds, 0.4% hits; AID 2326, 2010; Potency, µM (highest dose often 46.1 µM), for inactives: at the highest dose activity, positive = more growth; note: potency is the fitted concentration of half-maximal effect; actives are rising curves; nearly all actives have a fitted effect of over 50% in size
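A cell-based growth assay was used: compounds that relieve NS1-induced slow growth of budding yeast raise OD600. Assay medium was yeast nitrogen base with ammonium sulphate and -URA supplement, pH 6.0, with 2% galactose.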
Shiga inhibitor: A qHTS for Small Molecule Inhibitors of Shiga Toxin; Vero cells, Shiga toxin protein synthesis inhibition reporter; inhibition, % at 38.7 µM; 290,000 compounds, 9.2% hits; in the data active = inhibition mostly above about 28%, no sharp cut-off; inactive = mostly below about 43%; note: 0% is about no effect
SARS PLpro yeast: qHTS of Yeast-based Assay for SARS-CoV PLP; Potency, µM (titrated, usually from 32.9 µM), for the others: at the top dose activity, positive = growth rescue, most hits filed as activators; S. cerevisiae expressing SARS-CoV PLpro, growth rescue; 330,000 compounds, 0.19% hits; note: potency is the fitted concentration of half-maximal effect; 0% is about no effect; nearly all actives have a fitted effect of over 55% in size
CHX counter: Cycloheximide Counterscreen for Small Molecule Inhibitors of Shiga Toxin | cell reporter, cycloheximide protein synthesis inhibition counterscreen | max response, % | 300,000 compounds, 12% hits | AID 2314, 2010; in the data active = max response mostly above about 13%, no sharp cut-off; inactive = mostly below about 14%; note: read at 38.3 µM for the half of the compounds with a filed dose; 0% is about no effect
LmPK inhibitor: qHTS Assay for Inhibitors of Leishmania Mexicana Pyruvate Kinase (LmPK); purified LmPK, Kinase-Glo ATP luminescence, 1 h; Q27686; Potency, µM (doses to about 57.5 µM), for inactives: at the highest dose activity change, negative = inhibition, actives largely listed as inhibitors; 290,000 compounds, 0.37% hits; active = well fitted curve in the direction sought with a large enough effect; inconclusive = small, poorly fitted or top-dose-only effect, or another doubt; inactive = no such curve, though single readings can be large; an effect the other way counts as inactive or inconclusive; note: potency is the fitted concentration of half-maximal effect; % is set by controls: 0 for no effect and ±100 for the full control effect
Target sequence (Q27686 whole entry, looked up): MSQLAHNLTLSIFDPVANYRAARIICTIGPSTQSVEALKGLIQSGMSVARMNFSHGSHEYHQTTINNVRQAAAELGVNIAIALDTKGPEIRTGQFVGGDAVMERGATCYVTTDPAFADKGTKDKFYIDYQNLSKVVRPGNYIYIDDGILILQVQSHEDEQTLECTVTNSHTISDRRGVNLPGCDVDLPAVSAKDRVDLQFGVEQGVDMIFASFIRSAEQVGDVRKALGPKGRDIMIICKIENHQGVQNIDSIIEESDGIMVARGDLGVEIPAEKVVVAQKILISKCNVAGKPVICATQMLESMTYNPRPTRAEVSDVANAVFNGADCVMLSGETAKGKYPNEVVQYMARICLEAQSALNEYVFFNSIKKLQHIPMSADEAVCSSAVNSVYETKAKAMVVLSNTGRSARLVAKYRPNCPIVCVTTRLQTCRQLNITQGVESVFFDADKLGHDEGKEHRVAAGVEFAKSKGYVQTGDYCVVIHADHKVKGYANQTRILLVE
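Purified LmPK (0.1 nM) converted ADP (0.1 mM) to ATP with PEP (0.5 mM) in imidazole buffer pH 7.2 with KCl and MgCl2, 1 h at room temperature. ATP was read by Kinase-Glo luminescence; data normalized to uninhibited and no-enzyme controls.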
Active calls of the source: *; ? = inconclusive; / = no result given; [ ] = remark or other dose. Unless noted, calls come from the whole dose curve.

SMILES	Tb PYK inh	NS1 function inh	Shiga inhibitor	SARS PLpro yeast	CHX counter	LmPK inhibitor
CC(=O)NCCC(=O)Nc1nc(-c2c[nH]c3ccccc23)cs1	5%	18%	24	-1%	-3	4%
CN(C)c1ccc(-c2nc(-c3ccco3)no2)cc1[N+](=O)[O-]	-1%	/	/	/	/	/
COc1cccc(NC(=O)c2cnc[nH]2)c1	1%	-2%	41*	0%	33*	-4%
O=C(COc1ccccc1F)NCC(c1ccc(F)cc1)N1CCOCC1 (configuration not stated)	1%	/	/	0%	/	/
CC1SCC(NC(=O)c2cccc(Cl)c2)CS1 (configuration not stated)	0%	-6%	46	-1%	20	6%
COc1ccc(-c2nc3cc([N+](=O)[O-])ccc3o2)cc1	-1%	-2%	99*	0%	40*	-9%
COc1ccc(CNc2oc(-c3ccccc3)nc2C#N)cc1	1%	-56%	21	-25%	22*	0%
Nc1nc(Cl)cc(Nc2ccccc2Cl)n1	5%	7%	18	4%	12*	4%
COCCNC(=O)c1ccc(-c2csc(C)n2)cc1	-5%	/	89*	-1%	23*	1%[11.5 µM]
COc1ccccc1CN1CCCC2(CCNCC2)C1	-4%	/	/	/	/	/
Cc1ccc2c(CC(=O)NCc3ccco3)coc2c1C	-1%	-15%	33*	-18%	23*	4%
Cc1cccc(C(=O)Nc2sc(C)c(-c3ccccc3)c2C#N)c1	-5%	-5%	59*	-7%	41*	-3%
CC1CCN(C(C(=O)NC2CCCCC2)c2cc3c(cc2[N+](=O)[O-])OCO3)CC1 (configuration not stated)	5%	-16%	31	-42%	-2	1%
CCCN(C(=O)c1ccc2c(=O)n3c(nc2c1)CCCCC3)c1cccc(Cl)c1	0%	/	/	/	/	/
NCCCCCCCCCCNCCCN	/	/	-10	/	-9	/
COc1ccc(NC(=O)c2cc3ccccc3o2)cc1OC	2%	-19%	62*	10%	45*	0%
O=C(Nc1ccc(N2CCOCC2)cc1)c1ccc(Br)o1	-17%	0%	79*	-3%	28*	-27%
CC(=O)N1c2ccccc2Oc2cc3ccccc3cc21	2%	-43%	53	-37%	26*	1%
COc1ccccc1/C=N\N=C(\N)c1ccccn1	1%	17%	89*	-12%	55*	-20%
O=C1COc2ccc(C(=O)COC(=O)Cc3ccccc3F)cc2N1	6%	/	32	2%	4	-1%
Cc1nnc(SCC(=O)Nc2cccnc2Cl)s1	-4%	/	/	-1%	/	/
COC(=O)c1ccc2nc(-c3ccc(OC)c(OC)c3)c(CC3CCCCC3)n2c1	-5%	/	/	/	/	/
CCOc1ccccc1CN(CCc1ccc2c(c1)OCO2)Cc1cc(OC)c(OC)cc1OC	2%	/	/	/	/	/
O=C(O)Cn1ncc2ccccc2c1=O	-3%	4%	-11	-1%	2	-4%
CCc1ccc(-n2c(=O)c3c4c(sc3n(CC(=O)c3ccc(Cl)cc3)c2=O)CCC4)cc1	-4%	/	/	/	/	/
SMILES	Tb PYK inh	NS1 function inh	Shiga inhibitor	SARS PLpro yeast	CHX counter	LmPK inhibitor
Cc1ccccc1NC(=O)c1ccc(NC(=O)c2ccco2)cc1	-2%	-1%	39	-14%	27*	-3%
O=C(Cc1ccc(Br)cc1)N1CCOCC1	-8%	-3%	23	-2%	11*	1%
CC(C)Cn1c(=O)c2sccc2n2c(CCCC(=O)NCc3ccccc3Cl)nnc12	0%	/	/	/	/	/
Cc1ccc2nc(SCC(=O)c3c(C)[nH]c4ccccc34)[nH]c2c1	-7%	?	33	6%	21*	1%
CCCN(CC1CC1)C(=O)CCc1nnc(C(OC)c2ccccc2)o1 (configuration not stated)	-2%	4%	46*	1%	11	-4%
CCOc1ccccc1NC(=O)c1nc(S(=O)(=O)Cc2cccc(C)c2)ncc1Cl	-8%	6%	-13	-9%	0	-6%
COc1cccc(NC(=O)Cc2nc(-c3ccccc3)sc2-c2ccc(C)cc2)c1	1%	7%	51*	-29%	28*	4%
c1ccc(Nc2nnc(-c3cccnc3)s2)cc1	-3%	-1%	69*	1%	42*	-3%
Cc1cccc(S(=O)(=O)N2CN(Cc3ccco3)c3nc4ccccc4nc32)c1	-6%	-4%	-3	-10%	-3	5%
